Bioassay records as filed in PubChem BioAssay.
TNF death inh = inhibitors of TNF-alpha induced necroptosis in Jurkat FADD-/- cells; Jurkat FADD-/- TNF necroptosis rescue, ATP luminescence, 24 h; 0 = TNF only, 100 = no-TNF cells; activation (protection from cell death), % at 10 µM; actives 0.068% (n = 220,000);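 active = activation, meaning protection from cell death, of at least 50% relative to plate controls; inactive = activation below 50%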;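 note: necroptosis triggered by 40 ng/mL TNF-alpha added together with compound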
L929 necroptosis = blocks zVAD induced death of L929 cells. L929 zVAD necroptosis rescue, ATP luminescence, 24 h; with zVAD 60 µM. viability rescue, % at 10 µM. actives 0.38% (n = 220,000);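 active = activation, scaled between plate controls, above about 75%, limit read from the data; inactive = activation under that limit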;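 note: 0% = zVAD with DMSO and 100% = DMSO alone without zVAD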
Wee1 stabilizer = inhibitors of human Wee1 degradation. HeLa Luc-Wee1K328M stability, luciferase luminescence; 100% = proteasome inhibitor MG132 effect. actives 1.2% (n = 220,000). P30291. reporter increase, % at 5 µM;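 active = activation above the mean of all tested compounds plus 3 SD, set per screening run, cut at about 8.8% in these data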;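 note: cells exposed to compound for 20 h before luminescence read; 0% = DMSO alone and 100% = MG132 at 30 µM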
Target sequence (P30291 whole entry K328M): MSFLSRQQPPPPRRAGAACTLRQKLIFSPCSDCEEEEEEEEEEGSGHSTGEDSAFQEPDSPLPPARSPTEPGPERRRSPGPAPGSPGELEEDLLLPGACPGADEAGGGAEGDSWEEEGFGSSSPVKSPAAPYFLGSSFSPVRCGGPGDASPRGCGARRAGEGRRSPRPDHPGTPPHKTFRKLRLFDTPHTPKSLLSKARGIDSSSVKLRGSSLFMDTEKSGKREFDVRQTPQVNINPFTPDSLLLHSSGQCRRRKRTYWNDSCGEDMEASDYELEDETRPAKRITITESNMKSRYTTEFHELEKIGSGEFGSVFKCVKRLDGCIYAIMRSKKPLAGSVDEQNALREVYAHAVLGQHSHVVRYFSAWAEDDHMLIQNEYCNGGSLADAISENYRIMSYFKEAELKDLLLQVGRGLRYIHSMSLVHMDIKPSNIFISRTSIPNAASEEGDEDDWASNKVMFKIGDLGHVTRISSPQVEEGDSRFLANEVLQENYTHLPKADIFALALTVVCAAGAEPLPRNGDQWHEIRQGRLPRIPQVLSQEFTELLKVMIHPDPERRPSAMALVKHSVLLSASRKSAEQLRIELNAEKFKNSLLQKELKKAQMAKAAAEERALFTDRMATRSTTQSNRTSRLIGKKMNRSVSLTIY
HSV augment = increases HSV replication in cells; HSV replication augmentation in cells, fold increase; maximum fold increase; actives 0.005% (n = 220,000); in the data active = maximum fold increase above about 1.5; inconclusive = no clear call, values can overlap the other calls; tested in PC3 cells
V-ATPase pHluor = alters yeast V-ATPase proton transport | AID 504577 | response, % at 10 µM | actives 0.37% (n = 350,000) | S. cerevisiae, pHLuorin cytosolic pH fluorescence; in the data active = response mostly above about 7.3%, no sharp cut-off; inactive = mostly below about 5.4%; note: actives read high
Active calls of the source: *; i = inactive; ? = inconclusive; nt = not tested or not shown. Hits are enriched below; roughly 1.4% of the tested compounds scored in any of these assays.

SMILES	TNF death inh	L929 necroptosis	Wee1 stabilizer	HSV augment	V-ATPase pHluor
CC(C)(C)OC(=O)NCCC(=O)N/N=C/c1cccc2nccnc12	0	0	9.3*	i	-7
Cc1csc(SCC(=O)NC2CCCCC2)n1	1	-1	2	i	-1
COc1ccc(C(=S)N2CCCC2)cc1Br	nt	nt	nt	nt	-2
COc1ccc(Br)cc1CNC(=O)CCN1C(=O)COc2ccccc21	3	2	11*	i	1
Cc1c(C(=O)N2CCC(n3nccc3NC(=O)C3CC3)CC2)[nH]c2ccc(Cl)cc12	nt	nt	nt	nt	0
C=CCN(C(=O)c1csnn1)C(C(=O)NC1CCCC1)c1cccs1 (stereo not drawn)	nt	nt	nt	nt	2
CCC(C)NC(=O)Cc1ccc(-c2ccccc2)cc1 (stereo not drawn)	2	2	2	i	88*
CCc1nnc(NS(=O)(=O)c2ccc(N=CC3=C(O)CC(C)(C)CC3=O)cc2)s1	-1	1	4	i	2
Oc1ccccc1/C=C/c1noc(-c2ccccc2O)n1	-3	3	9.2*	i	-1
Cc1cc(C(=O)NCC23CC4CC(CC(C4)C2)C3)c(C)o1	1	71	2	i	nt
O=C(O)c1ccc(N=Nc2c(O)[nH]c3cc(Cl)ccc23)cc1	1	72	12*	?	1
CC(C)(C)C(=O)NC(=S)Nc1ccccc1C(N)=O	1	1	11*	i	5
COc1ccc(CC2(CO)CCN(Cc3cccnc3)CC2)cc1	2	0	-3	i	0
CN(NS(=O)(=O)c1ccc(Cl)cc1)c1cnn(C)c(=O)c1Cl	1	0	9.9*	i	1
CC(C)(C)c1[nH]nc2c1C(c1cccnc1)C(C#N)=C(N)O2 (stereo not drawn)	0	2	9.9*	i	6
CN(c1ncc(C(F)(F)F)cc1Cl)N1C(=O)c2cccc(N)c2C1=O	-1	-1	10*	i	1
CCn1c(O)c(C=NCc2ccccc2)sc1=S	68*	-1	-1	i	0
CC(C)(C)c1ccc(C(=O)NN2C(=O)CSC2=S)cc1	-1	0	11*	i	-1
COc1ccc(-c2cc3ccc(OC(C)C(=O)O)cc3oc2=O)cc1 (stereo not drawn)	nt	nt	nt	nt	-3
COc1cc(-c2[nH]ncc2CN2CCN(Cc3cccs3)CC2)cc(OC)c1OC	-1	0	-3	i	0
O=C(NC1CCCCC1)C(c1ccc(F)cc1)N(Cc1ccco1)C(=O)CN1C(=O)c2ccccc2S1(=O)=O (stereo not drawn)	0	1	9.9*	i	-1
Oc1ccc(F)cc1-c1cc(-c2ccc3c(c2)OCCO3)n[nH]1	1	0	9.5*	i	2
CC1CCCN(c2ccc(C(=O)NCC3CCCO3)cn2)C1 (stereo not drawn)	1	0	9.6*	i	-1
Cc1cc(NCc2ccco2)n2ncnc2n1	0	0	2	i	-3
Cc1csc(=O)n1CCC(=O)OCC(=O)Nc1cc([N+](=O)[O-])ccc1Cl	nt	nt	nt	nt	2
SMILES	TNF death inh	L929 necroptosis	Wee1 stabilizer	HSV augment	V-ATPase pHluor
COc1ccc(-n2c(C)cc(-c3cn4cccc(C)c4n3)c2C)cc1	3	3	8.8*	i	-2
O=C(OCC(=O)c1c[nH]c2ccccc12)C1=COCCO1	-1	0	11*	i	0
O=C(N/N=C/c1ccco1)c1ccncc1	-2	1	15*	i	-1
CC(=O)Nc1ccc(C2=NNC(=Nc3cccc(S(=O)(=O)N(C)C)c3)SC2)cc1	2	2	-3	i	7.9*
O=C1NC(=Nc2ccc(Cl)cc2)SC1Cc1cc(Cl)ccc1Cl (stereo not drawn)	2	8	9.0*	nt	1
C(=N\NC1=Nc2cccc3cccc1c23)/c1ccccc1	1	1	8.9*	i	2
COc1cccc(NC(=O)C(=S)NC2CCCCC2)c1	1	8	9.7*	i	-2
C=C(NC(C)=O)c1c(F)cccc1F	nt	nt	nt	nt	0
O=C(NCCCN1CCCC1)C1CCN(C(=O)c2cc3sccc3n2Cc2ccc(F)cc2)CC1	-8	0	1	i	-2
COc1cccc(OCc2nc3ccccc3[nH]2)c1	-1	1	11*	i	3
O=C(N/N=C/c1ccco1)c1cnccn1	0	0	-2	i	1
CS(=O)(=O)N1CCC(C(=O)N2CCN(c3ccc(F)cc3)CC2)CC1	-1	0	0	i	4
Cn1c(C(=O)NCCN2CCN(Cc3ccccc3)CC2)cc2c(=O)n(C)c3ccccc3c21	-3	2	nt	i	1
Cc1cccc(NC(=O)c2cc3ccccc3oc2=O)c1	nt	nt	nt	nt	-1
Cc1nnc2n(CCc3ccccc3)c(=O)c3c4c(sc3n12)CCCC4	-1	0	9.3*	nt	nt
O=C(CCSCCc1ccccn1)Nc1ccc(Cc2ccncc2)cc1	1	4	1	i	0
O=C(NCC1CCCO1)c1ccc2c(=O)n(CC3CCCO3)c(SCC(=O)N3CCCC3)nc2c1 (stereo not drawn)	-1	2	0	i	0
O=C(Nc1ccccc1)NC1(C(=O)N2CCN(c3ncccn3)CC2)CCCCC1	0	1	0	i	16*
O=C(O)c1ccc(COc2ccccc2Cl)cc1	1	0	9.1*	i	-3
Cc1n[nH]c(C)c1CCCCOc1ccccc1	2	0	-5	i	-2
Cc1nn(-c2nc3ccccc3[nH]2)c(N)c1-c1ccc(Cl)cc1	0	0	11*	i	-3
N#CCSc1nc2sc3c(c2c(=O)n1C1CCCCC1)CCCC3	68*	12	0	i	2
COc1ccc(N(CC(=O)NC2CCCCC2)C(=O)CNC(=O)c2cccs2)cc1OC	nt	nt	nt	nt	6
O=C(O)Cn1c(O)c(C2=c3ccccc3=NC2=O)sc1=O	nt	nt	nt	nt	-2
COC(=O)[C@@H](Cc1c[nH]c2ccccc12)NCc1ccc(B(O)O)cc1	nt	nt	nt	nt	-1
SMILES	TNF death inh	L929 necroptosis	Wee1 stabilizer	HSV augment	V-ATPase pHluor
CC1CCN(C(=O)c2cc(S(=O)(=O)N3CCOCC3)ccc2N2CCCC2)CC1	nt	nt	nt	nt	-1
CN(C)CCN(Cc1ccccc1)C(=O)[C@H](Cc1ccccc1)N1C(=O)c2ccccc2C1=O	nt	nt	nt	nt	3
COc1ccc(CNC(=O)c2cccc(NC3=NC4CS(=O)(=O)CC4S3)c2)cc1 (stereo not drawn)	nt	nt	nt	nt	19*
CCOC(=O)C1CCN(c2ncnc3c2cnn3-c2ccc(OC)cc2)CC1	0	-1	9.1*	nt	-7
C[C@@H]([C@@H](O)c1ccccc1)N(C)C(=O)C(N)Cc1ccccc1 (stereo partly drawn)	nt	nt	nt	nt	26*
CCC(C)N(C)C1CCN(C(=S)Nc2cccc(SC)c2)CC1 (stereo not drawn)	0	1	-3	i	-2
